Reference: ChEMBL document CHEMBL1961873, “Compounds: GSK PKIS; Assays: Nanosyn kinase panel” (2012)

The compounds below were run against Serine/threonine-protein kinase 26 (Homo sapiens) (UniProt Q9P289). Details: at 1 µM.
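Note: mean inhibition of MST4 kinase activity, reported from the GSK PKIS inhibitor-set screening panel.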

Chain of Serine/threonine-protein kinase 26 (Homo sapiens) (Q9P289 2-416 limits assumed): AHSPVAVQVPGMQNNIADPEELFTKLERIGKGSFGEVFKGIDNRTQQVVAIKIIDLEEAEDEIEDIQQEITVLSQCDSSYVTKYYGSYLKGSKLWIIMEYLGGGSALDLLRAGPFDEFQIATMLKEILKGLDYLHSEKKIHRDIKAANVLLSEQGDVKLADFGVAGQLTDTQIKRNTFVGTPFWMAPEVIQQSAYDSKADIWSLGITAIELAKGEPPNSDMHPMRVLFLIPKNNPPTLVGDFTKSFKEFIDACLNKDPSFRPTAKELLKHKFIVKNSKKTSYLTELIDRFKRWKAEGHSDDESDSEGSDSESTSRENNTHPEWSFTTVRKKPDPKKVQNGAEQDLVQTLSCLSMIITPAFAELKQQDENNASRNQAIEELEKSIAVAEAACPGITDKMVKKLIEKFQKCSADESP

`COc1cccc(/C=N/Nc2ncnc3c2cnn3-c2cccc(OC)c2)c1` was tested. Which inhibition did it give?
Its inhibition is -1.93%.

For `COc1ccc2ncn(-c3cc(O[C@H](C)c4ccccc4Cl)c(C(N)=O)s3)c2c1`, which inhibition is on record?
Its inhibition is -5.03%.

How did the inhibition turn out when `O=C(Nc1n[nH]c2cc(-c3cc(F)ccc3F)ccc12)C1CC1` was run?
The inhibition was -1.14%.

How did the inhibition turn out when `COc1ccc(-c2ccc3c(NC(=O)C4CC4)n[nH]c3n2)cc1` was run?
The inhibition was 1.05%.

`Clc1ccc(CNc2nccc(-c3cnn4ncccc34)n2)cc1` was tested. Which inhibition did it give?
The inhibition was 1.18%.

`CN(C)CCOc1ccc(-c2cc(-c3ccc4c(c3)CCC4=NO)c(-c3ccncc3)o2)cc1` was tested. Which inhibition did it give?
The inhibition was 3.69%.

`COc1cc(N2CCN(C(C)C)CC2)ccc1Nc1nc(Nc2ccc(F)cc2C(=O)NC[C@@H](O)CO)c2cc[nH]c2n1` was tested. Which inhibition did it give?
Its inhibition is -2.64%.

Which inhibition does the source give for `Cc1ccc(C(=O)NC(C)C)cc1-c1ccc(C(=O)NCC2CC2)cc1` here?
Its inhibition is 1.12%.

`O=C(Nc1ccc(Oc2ccc3[nH]c(NC(=O)c4ccccc4)nc3c2)cc1)Nc1cc(C(F)(F)F)ccc1F` was tested. Which inhibition did it give?
Its inhibition is -0.48%.

With `Cc1ccc(C(=O)NC2CCC2)cc1-c1ccc(C(=O)NCC2CC2)cc1` as the compound, how does the inhibition read?
The inhibition was -4.44%.

`O=C1Nc2ccc(I)cc2C1=Cc1cc(Br)c(O)c(Br)c1` was tested. Which inhibition did it give?
The inhibition was 8.78%.

`COc1cc(C)c(N(C)C(=O)CN(C)C)cc1Nc1nc(Nc2cccc(F)c2C(N)=O)c2cc[nH]c2n1` was tested. Which inhibition did it give?
The inhibition was -1.63%.

Which inhibition does the source give for `NS(=O)(=O)c1ccc(N/N=C2\C(=O)Nc3ccc(-c4cnco4)cc32)cc1` here?
Its inhibition is 11.1%.

`CS(=O)(=O)CCNCc1ccc(-c2ccc3ncnc(Nc4ccc(OCc5ccccc5)c(Br)c4)c3c2)o1` was tested. Which inhibition did it give?
Its inhibition is -1.33%.

For `COc1cccc(-n2cnc3c(N/N=C/c4ccncc4)ncnc32)c1`, which inhibition is on record?
The inhibition was -2.88%.

How did the inhibition turn out when `Cc1ccc(NC(=O)c2ccoc2)cc1-c1ccc(C(=O)NCC2CC2)cc1` was run?
The inhibition was -2.75%.
